# ± gives the standard deviation of the averaged measurements.
# Test system: mESC LDLR-Dup GFP reporter (SpCas9 MH-deletion repair)
# Test: fraction of GFP+ cells relative to DMSO control (fold change); higher = more MH-deletion repair to in-frame LDLR (or more editing)
# Details: 2 µM; 7 days post-transfection
row,Compound,fraction of GFP+ cells
1,O=C(O)c1ccc2c(c1)nc(Nc1cccc(Cl)c1)c1ccncc12 [Silmitasertib (CX-4945)],0.655 ± 0.32
2,"CC[C@H](CO)Nc1nc(NCc2ccccc2)c2ncn(C(C)C)c2n1 [Roscovitine (Seliciclib,CYC202)]",1.06 ± 0.096
3,O=c1[nH]c(=O)n([C@H]2C[C@H](O)[C@@H](CO)O2)cc1C(F)(F)F [Trifluridine],2.69
4,CC(C)(C)OC(=O)Nc1ccc(-c2cc(C(=O)NCCCCCCC(=O)NO)no2)cc1,0.902 ± 0.059
5,N=C1NC(=O)/C(=C/c2ccc(O)cc2)S1 [Mirin],0.862 ± 0.2
6,C[C@@H](N)c1ccc(C(=O)Nc2ccnc3[nH]ccc23)cc1,1.54 ± 0.27
7,Nc1nc2[nH]cc(CCc3ccc(C(=O)N[C@@H](CCC(=O)O)C(=O)O)cc3)c2c(=O)[nH]1 [Pemetrexed Disodium Hydrate],1.69 ± 0.34
8,CS(=O)(=O)c1ccc(-c2nnc(/C=C/c3nnc(-c4ccc(C#N)cc4)o3)n2-c2ccccc2Cl)nc1,0.816 ± 0.089
9,Cc1ccc(S(=O)(=O)c2ccc([N+](=O)[O-])o2)cc1,1.39 ± 0.46
10,CN(C)/N=N/c1[nH]cnc1C(N)=O [Dacarbazine],1.01 ± 0.49
11,CC1=C(C(=O)Nc2cc3cn[nH]c3cc2F)C(c2ccc(C(F)(F)F)cc2)CC(=O)N1 (stereo not given),1.27 ± 0.48
12,C=C1C(=O)O[C@@H]2/C=C(\C)CC/C=C(\C)CC[C@@H]12 [Costunolide],1.22 ± 0.2
13,NC(=O)c1ccccn1 [Picolinamide],1.08 ± 0.046
14,O=c1[nH]c(=O)n(C2CCCO2)cc1F (stereo not given),1.06 ± 0.28
15,O=c1cc(N2CCOCC2)oc2c(-c3cccc4c3sc3ccccc34)cccc12,0.732 ± 0.4
